Reference: PubChem BioAssay AID1903 (Southern Research Specialized Biocontainment Screening …, 2009)
In all, about 310,000 compounds went through this assay and about 1,200 (0.39%) were called active. The rule behind the calls is not given here. Not all results are given here. Measured potencies and affinities stand elsewhere.

Target: Large T antigen (Simian virus 40) (UniProt P03070)
Test: TAg ATPase/helicase activity blockers – biochemical (AID 1903)
Conditions: SV40 large T antigen ATPase/helicase inhibition assay; at 20 µM; hits give high values

Sequence of Large T antigen (Simian virus 40) (P03070 whole entry, looked up): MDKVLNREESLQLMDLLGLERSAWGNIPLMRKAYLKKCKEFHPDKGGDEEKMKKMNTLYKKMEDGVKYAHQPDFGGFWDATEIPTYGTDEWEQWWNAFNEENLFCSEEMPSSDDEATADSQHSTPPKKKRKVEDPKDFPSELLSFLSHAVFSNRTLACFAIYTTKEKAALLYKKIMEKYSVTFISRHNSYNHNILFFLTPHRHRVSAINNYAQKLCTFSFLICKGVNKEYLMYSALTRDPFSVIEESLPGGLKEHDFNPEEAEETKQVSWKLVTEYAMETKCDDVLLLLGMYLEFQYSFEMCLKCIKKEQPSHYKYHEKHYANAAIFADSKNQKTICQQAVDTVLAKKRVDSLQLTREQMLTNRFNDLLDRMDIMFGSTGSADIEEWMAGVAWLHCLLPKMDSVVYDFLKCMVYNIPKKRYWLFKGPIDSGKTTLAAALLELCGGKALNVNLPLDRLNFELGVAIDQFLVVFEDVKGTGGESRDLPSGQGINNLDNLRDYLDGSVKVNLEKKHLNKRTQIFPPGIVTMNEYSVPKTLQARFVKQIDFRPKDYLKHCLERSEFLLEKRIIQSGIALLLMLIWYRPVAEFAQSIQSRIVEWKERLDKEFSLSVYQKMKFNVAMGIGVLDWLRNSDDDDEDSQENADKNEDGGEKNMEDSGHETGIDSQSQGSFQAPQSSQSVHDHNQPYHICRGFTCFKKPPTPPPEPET

inhibition, inactive:
CN1CCCN(C(=O)CSc2ccccc2)CC1 27.3%, Cc1ccc(/C=C/C(=O)NCc2ccco2)o1 16.3%, O=C1NC(=S)N/C1=C/c1cccn1-c1ccc([N+](=O)[O-])cc1 5.15%, O=C1C(=Cc2cccn2-c2ccc(O)cc2)C(=O)c2ccccc21 3.5%, COc1ccc(N(CC(=O)Nc2ccc(C)cc2C)S(=O)(=O)c2c(C)n[nH]c2C)cc1 17.7%, O=C(COC(=O)c1n[nH]c2ccccc12)Nc1cccc(S(=O)(=O)N2CCOCC2)c1 7.02%, CCOc1ccc(NS(=O)(=O)c2ccc3[nH]c(=O)oc3c2)cc1 1.63%, CCOc1ccc(S(=O)(=O)Nc2ccc(O)c(Sc3ncn[nH]3)c2)cc1 6.38%, O=C(c1ccc(S(=O)(=O)Nc2ccc(F)cc2)cc1)N1CCN(c2ccccn2)CC1 10.4%, COc1cc(/C=C2/C(=O)NN(c3ccc(Cl)cc3)C2=O)cc(Br)c1O 32.1%, COc1cc(/C=C2/SC(=O)NC2=O)ccc1OC(=O)c1ccco1 15.8%, COc1cc(/C=C2/C(=O)NN(c3cccc(C)c3)C2=O)cc([N+](=O)[O-])c1O 12.9%, COc1cc(/C=C2\C(=O)N(c3ccc(S(N)(=O)=O)cc3)N=C2C)ccc1OC(=O)c1ccco1 32.1%, COc1cc(/C=C2\C(=O)NN(c3ccc(C)cc3)C2=O)cc([N+](=O)[O-])c1O 36.6%, COC(=O)c1ccc(N2NC(=O)/C(=C/c3ccc(OC)c(OC)c3)C2=O)cc1 23.8%, O=C(c1cccc2nc3ccccc3nc12)N1CCOCC1 13.7%, Cc1ccccc1N1C(=O)c2cccc([N+](=O)[O-])c2C1=O 18.8%, Cc1cccn2c(CNCCSc3nccn3C)c(C(=O)N3CCCCC3)nc12 14.5%, O=C(Nc1nncs1)Oc1ccccc1 14.9%, CCCCc1nc(SCC(=O)N2CCCC2)c2c(=O)n(C)c(=O)n(C)c2n1 8.36%, O=C(Nc1ccc(F)cc1)c1ccc(NC(=O)C2CCCO2)cc1 (centres undefined) 1.01%, O=C(Nc1nccs1)C1CC=CCC1 (centres undefined) 2.9%, O=C(NNC(=O)C1CC=CCC1)c1ccccc1O (centres undefined) -2.59%, O=C(Nc1ccc(Oc2ccc(NC(=O)C3CCCO3)cc2)cc1)C1CCCO1 (centres undefined) 5.21%, O=C(Nc1cccc(O)c1)c1ccc(NC(=O)C2CCCO2)cc1 (centres undefined) 12.5%, O=C(Nc1ccc(F)cc1)C1CCCO1 (centres undefined) 22.1%, COc1ccc(OC)c(CC(=O)NC(c2ccccc2)c2ccccc2)c1 5.47%, O=C(N=Nc1c(O)[nH]c2ccccc12)c1cc(-c2ccc(F)cc2)n[nH]1 7.92%, O=C(c1ccncc1)N1CCN(C(=O)c2ccco2)CC1 6.56%, O=S(Cc1cc(Oc2ccccc2)nc(-c2ccccc2)n1)c1ccccc1 (centres undefined) 16.4%, CN1CCN(c2ccc(CNC(=O)c3ccco3)cc2)CC1 9.25%, O=C(CCCN1C(=O)CSc2ncccc21)N1CCN(Cc2ccccc2)CC1 -0.33%, COc1cccc(N/C(SCc2ccccc2F)=C(/C#N)C(=O)NCc2cccs2)c1 2.65%, Cc1ccc2[nH]c(=O)c(CN(Cc3ccccc3)C(=S)NCCCN(C)C)cc2c1 2.51%, NC(=O)c1cc(N)ccc1N1CCCC1 18.4%, NC(=O)c1cc(N)ccc1N1CCCCC1 36%, COc1ccc(N(CC(=O)N2CCCC2)S(=O)(=O)c2ccc(NC(C)=O)cc2)cc1 -2.23%, O=C(CCc1ccccc1)Nc1nc2nc(-c3ccccc3)cc(=O)n2[nH]1 -26.7%, C/C(O)=C(\C#N)c1nc2ccccc2[nH]1 1.46%, C/C(O)=C(/C#N)c1nc2ccccc2[nH]1 7.8%, O=S(=O)(c1cc(-c2nnc(-c3ccc(Br)cc3)o2)ccc1Br)N1CCCCCC1 4.66%, CN(C)c1nn(C(=O)Nc2cccc(C(F)(F)F)c2)cc1-c1ccccc1 23.9%, O=C(Nc1ccc(Cl)cc1Cl)c1ccc(-c2ccccc2)cc1 3.2%, CN1CCN(S(=O)(=O)c2cnccc2N2CCN(c3cccc(Cl)c3)CC2)CC1 25%, Cc1c(C(=O)/C=C/N(C)C)nnn1-c1ccc(F)c(Cl)c1 10.7%, CC(NS(=O)(=O)c1ccc(Br)cc1)C(N)=O (centres undefined) 3.6%, COc1cc(/C=N\NC(=O)c2ccc(Cn3cc(Br)c([N+](=O)[O-])n3)o2)cc(OC)c1O 32.8%, Cc1c(Cl)c([N+](=O)[O-])nn1Cc1ccc(C(=O)N/N=C\c2cccc(Br)c2)o1 -0.98%, Cc1c(Cl)c([N+](=O)[O-])nn1Cc1ccc(C(=O)N/N=C\c2ccccn2)o1 6.44%, COc1ccc(/C=N/NC(=O)c2ccc(N)cc2)cc1Cn1cc([N+](=O)[O-])cn1 -3.89%, COc1ccc(/C=N/NC(=O)c2ccncc2)cc1CN1CCOCC1 14.2%, COc1ccc(/C=N/NC(=O)c2ccccc2O)cc1Cn1cc([N+](=O)[O-])cn1 12.7%, COc1ccc(/C=N/NC(=O)c2ccc(Cn3cc([N+](=O)[O-])cn3)o2)cc1O 17.9%, COc1ccc(/C=N/NC(=O)c2cccc(Br)c2)cc1CN1CCOCC1 4.55%, Cc1ccc([N+](=O)[O-])c(C(=O)N/N=C/c2cccnc2)c1 13.6%, O=[N+]([O-])c1cccc(/C=N/N2CCN(Cc3ccccc3)CC2)c1 16.1%, CN1CCOc2ccc(S(=O)(=O)NCCc3ccc(Cl)cc3)cc21 4.83%, CC(Oc1ccc(Br)cc1)C(=O)NCC(c1cccs1)N1CCOCC1 (centres undefined) 0.98%, O=C(NNc1ccc([N+](=O)[O-])cc1)C1C2CCCCC21 (centres undefined) 2.05%, CC1CCN(S(=O)(=O)c2cccc(C(=O)N(Cc3ccccc3)c3ccccn3)c2)CC1 6.8%, CN(C)/C=C(\C#N)C(=O)Nc1ccc(F)cc1 -1.08%, CN(C)/C=C(\C#N)C(=O)Nc1ccc(F)c(Cl)c1 14.7%, COc1ccc(C)cc1NC(=O)c1ccc2c(O)c(S(=O)(=O)c3ccccc3)c(=O)[nH]c2c1 13.8%, CC(C)(C)c1ccc(OCC(O)CSc2ncn[nH]2)cc1 (centres undefined) 3.06%, COc1ccc2c(c1)C(=O)c1ccccc1CO2 10.1%, COc1ccc2c(c1)C(=O)CC(c1ccccc1F)O2 (centres undefined) 15.3%, O=C1C2C3C=CC(CO)(O3)C2C(=O)N1c1ccccc1-c1ccccc1 (centres undefined) 13.7%, O=C(O)c1c(-c2ccccc2)oc2ccc(O)cc12 15%, CCN(CC)C(=O)c1c(-c2ccccc2)oc2ccc(O)cc12 13.9%, CCn1c(=O)n(CC)c2cc([N+](=O)[O-])ccc21 -2.72%, CCn1c(=O)n(CC)c2cc(S(N)(=O)=O)ccc21 3.97%, O=C(COc1ccccc1Cl)NCc1nc(-c2ccccc2)no1 10.2%, Cc1ccc(Nc2nc(N)c([N+](=O)[O-])c(N3CCOCC3)n2)cc1 9.48%, COc1ccc(Nc2nc(N)c([N+](=O)[O-])c(N3CCOCC3)n2)cc1 10.9%, Cc1cc(/C=C(\C#N)C(=O)O)c(C)n1C1CC1 11.4%, O=C(N/N=C/c1ccc(OCc2ccc(F)cc2)cc1)c1ccccc1 1.09%, CCOC(=O)C1CCCN(C(=O)Cn2sc3nc(C)cc(C)c3c2=O)C1 (centres undefined) 73.4%, Cc1cccc(N2CCN(C(=O)Cn3nc(C)n4cccc4c3=O)CC2C)c1 (centres undefined) 8.5%, Cc1cc(C)c2c(=O)n(CC(=O)N3CCC(Cc4ccccc4)CC3)sc2n1 3.6%, Cc1nn(CC(=O)N2CCC(N3CCCCC3)CC2)c(=O)c2c1sc1ccccc12 17.6%, CN1CCN(c2ccc(Cl)cc2NC(=O)c2ccc(=O)n(C)n2)CC1 22.8%, CC(C)c1ccc2[nH]c(O)c(N=NC(=O)c3cccc(S(=O)(=O)Nc4ccccc4Cl)c3)c2c1 -4.52%, COc1ccccc1C(=O)NNC(=O)c1sccc1-n1cccc1 8.72%, CN(C)CCCN1c2ccccc2Sc2ccccc21 33%, CCN(CC)CCN1c2ccccc2Sc2ccccc21 34.5%, CCCCN(C(=O)c1ccc([N+](=O)[O-])o1)c1c(N)n(CC(C)C)c(=O)[nH]c1=O 20.2%, COc1cccc(-c2cc(C(=O)Nc3cc(C)on3)no2)c1 3.2%, Cc1ccc2oc(=O)c3cnn(CC(=O)NCCCOC(C)C)c3c2c1 5.01%, CCOC(=O)Cc1csc(NC(=O)c2ccc3c(c2)OCO3)n1 -7.42%, NC1=NC(=O)/C(=C/c2cc(Br)c(O)c(Br)c2)S1 23.3%, COc1ccc(/C=C2/SC(c3ccc(C)cc3)=NC2=O)cc1OC 7.06%, COc1cc(/C=C2\SC(c3ccc(C)cc3)=NC2=O)cc(OC)c1OC 14.7%, COc1ccc(/C=C2\SC(c3ccc(C)cc3)=NC2=O)cc1OC 4.55%, O=C(Nc1ccc(CN2CCOCC2)cc1)c1ccc(Br)o1 4.15%
